Experimental findings from PubChem BioAssay AID493113 (Johns Hopkins Ion Channel Center, 2011) are described below.

Entries with a potency or affinity are not part of this list. Calls of active or inactive are those of the source.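 How the source made its calls: active means compound that boosts KCNQ2 potassium channel current at some tested dose and yields a dose response curve; inactive means no boost at any tested dose or no curve.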

The target in the assay is Potassium voltage-gated channel subfamily KQT member 2 (Rattus norvegicus) (UniProt O88943). Description: KCNQ2 channel activators, analog series, SAR follow-up, automated patch clamp, KCNQ2-CHO cells (AID 493113). As to conditions: automated patch clamp current potentiation; series mostly up to 30 µM; potentiation: at the top concentration.
Chain of Potassium voltage-gated channel subfamily KQT member 2 (Rattus norvegicus) (O88943 whole entry, looked up): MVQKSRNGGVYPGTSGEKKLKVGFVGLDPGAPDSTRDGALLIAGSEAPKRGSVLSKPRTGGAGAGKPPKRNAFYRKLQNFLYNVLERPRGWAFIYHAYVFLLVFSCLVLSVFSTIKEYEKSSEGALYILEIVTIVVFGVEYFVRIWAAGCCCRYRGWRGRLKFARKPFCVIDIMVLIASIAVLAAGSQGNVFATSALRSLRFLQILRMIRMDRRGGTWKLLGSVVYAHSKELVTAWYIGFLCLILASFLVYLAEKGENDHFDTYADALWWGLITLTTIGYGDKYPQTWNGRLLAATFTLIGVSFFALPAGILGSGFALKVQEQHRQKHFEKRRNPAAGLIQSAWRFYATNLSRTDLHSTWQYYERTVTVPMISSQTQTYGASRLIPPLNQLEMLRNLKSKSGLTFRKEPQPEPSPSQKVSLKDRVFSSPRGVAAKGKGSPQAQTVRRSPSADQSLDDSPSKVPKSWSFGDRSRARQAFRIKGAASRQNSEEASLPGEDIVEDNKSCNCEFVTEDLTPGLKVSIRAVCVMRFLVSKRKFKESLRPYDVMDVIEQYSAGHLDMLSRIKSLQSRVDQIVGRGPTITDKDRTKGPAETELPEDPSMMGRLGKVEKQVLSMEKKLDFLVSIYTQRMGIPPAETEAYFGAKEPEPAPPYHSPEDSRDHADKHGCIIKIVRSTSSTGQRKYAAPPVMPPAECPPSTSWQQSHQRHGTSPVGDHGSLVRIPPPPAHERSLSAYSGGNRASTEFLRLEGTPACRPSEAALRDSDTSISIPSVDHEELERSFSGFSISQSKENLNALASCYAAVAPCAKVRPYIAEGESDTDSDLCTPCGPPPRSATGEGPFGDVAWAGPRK
For `Cc1cc(C)c(NC(=O)c2ccc3ccccc3c2)c(C)c1`, the “potentiation” value is 6.32 (inactive). On to `O=C(Nc1ccc(F)cc1)C1CC2CCC1C2` (configuration not stated), for which the “potentiation” value is 61 (inactive).

On to `Cc1cc(C)c(NC(=O)c2ccc(Cl)c(Cl)c2)c(C)c1`, for which the “potentiation” value is 50.9 (inactive). As for `O=C(Nc1ccccn1)C1CC2CCC1C2` (configuration not stated), the “potentiation” value was 32.3 (inactive). With `Cc1cc(C)c(NC(=O)c2cccc(C(F)(F)F)c2)c(C)c1` the figure was -47.8 (inactive). Regarding `Cc1cc(C)c(NC(=O)c2ccccc2)c(C)c1`, the “potentiation” value was 6.47 (inactive). The figure for `O=C(Nc1ccc(C(F)(F)F)cc1)C1CC2CCC1C2` (configuration not stated) is 18 (inactive); for `CC(=O)Nc1c(C)cc(C)cc1C` it is 103 (inactive). Consider `CCC(=O)Nc1c(C)cc(C)cc1C`, for which the “potentiation” value is 79.7 (inactive). Take `Cc1cc(C)cc(NC(=O)C2CC3CCC2C3)c1` (configuration not stated): the “potentiation” value is 47.4 (inactive). `O=C(Nc1ccccc1)C1CC2CCC1C2` (configuration not stated): the “potentiation” value is 136 (inactive).

For the compound `Cc1cc(C)c(NC(=O)c2ccc(C(F)(F)F)cc2)c(C)c1`, the “potentiation” value is 32.3 (inactive). As to `Cc1cc(C)c(NC(=O)C23CC4CC(CC(C4)C2)C3)c(C)c1`, the “potentiation” value is 41.6 (inactive). On to `Cc1cc(C)c(NC(=O)c2cc(C(F)(F)F)cc(C(F)(F)F)c2)c(C)c1`, for which the “potentiation” value is -15.3 (inactive).

`Cc1ccc(C(=O)Nc2c(C)cc(C)cc2C)cc1`: the “potentiation” value is 24.6 (inactive). Consider `Cc1cc(C)c(NC(=O)C23CCC(C)(C(=O)O2)C3(C)C)c(C)c1` (configuration not stated), for which the “potentiation” value is -19.5 (inactive). Take `Cc1cc(C)c(NC(=O)C(C)(C)C)c(C)c1`: the “potentiation” value was 38.5 (inactive).
